Results filed as inconclusive are left out. The source made the active and inactive calls. Unless noted, the call rests on the fitted dose curve; in most records, active means well fitted curve in the direction sought with a large enough effect in the repeat runs; inconclusive means weak or mixed curves; inactive means no such curve, though single readings can be large; an effect the other way counts as inactive or inconclusive.
Legend:
[1] = qHTS assay for small molecules that induce genotoxicity in human embryonic kidney cells expressing luciferase-tagged ATAD5 (AID 651632); further: on the % scale 0 is the no-effect control and ±100 the full control effect; nearly all actives have a fitted effect of over 15% in size
Outline: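 Test compounds were delivered by pin tool onto HEK293T reporter cells (2,000/well) expressing ATAD5 fused to luciferase. After 16 hr at 37C, 5% CO2, Amplite was added for 30 min at room temperature and luminescence was measured.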

[2] = qHTS assay for small molecule agonists of the p53 signaling pathway - cell viability (AID 651633; calls by dose curve; further: nearly all actives have a fitted effect of over 30% in size; further: potency means the concentration at half of the fitted maximal effect)
Outline: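 Viability counter-read: CellTiter-Glo luminescence (30 min, room temperature) in the same p53RE-bla plates. These plates had been exposed to compounds for 16 h at 37 C.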

[3] = qHTS assay for small molecules that induce genotoxicity in human embryonic kidney cells expressing luciferase-tagged ATAD5 - cell viability (AID 651634; calls by dose curve; further: nearly all actives have a fitted effect of over 25% in size; further: potency means the concentration at half of the fitted maximal effect)
Outline: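 Quantitative high-throughput format. HEK293T cells expressing ATAD5 fused to luciferase were plated at 2,000 cells/well and treated 15.5 hr with compound versus DMSO. Viability was determined by fluorescent live-cell protease substrate, 30 min at 37C.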

[4] = qHTS assay for small molecule disruptors of the mitochondrial membrane potential - cell viability (AID 720634; calls by dose curve;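 further: human HepG2 liver cancer cells; on the % scale 0 is the no-effect control and ±100 the full control effect; nearly all actives have a fitted effect of over 20% in size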)
Outline: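 Same-well counter-screen: following the MMP dye addition, CellTiter-Glo was added to 1 hr compound-treated HepG2 cells and luminescence read after 30 min at room temperature.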

[5] = qHTS assay to test for compound auto fluorescence at 590 nm (red) in HepG2 cells (AID 720674); further: on the % scale 0 is the no-effect control and ±100 the full control effect
Outline: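 Red autofluorescence (Ex/Em 540/590 nm, Rose Bengal sodium equivalents) was measured in HepG2 cells, 2,000 per well in MEM plus 10% FBS, plated overnight at 37 C. Readings were taken 1 hr after adding 23 nL compound or DMSO, at 37 C and 5% CO2.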

[6] = qHTS assay to test for compound auto fluorescence at 535 nm (green) in HepG2 cells (AID 720675); further: on the % scale 0 is the no-effect control and ±100 the full control effect
[7] = qHTS assay to test for compound auto fluorescence at 590 nm (red) in HEK293 cells (AID 720679); further: on the % scale 0 is the no-effect control and ±100 the full control effect
Outline: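 Intensity at 540nm excitation and 590nm emission is reported as Rose Bengal sodium-equivalent autofluorescence. Measurements followed overnight exposure (37C, 5% CO2) of HEK293 cells, 2,000 per well, to 23 nL compound.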

[8] = qHTS assay to test for compound auto fluorescence at 460 nm (blue) in HEK293 cell free culture (AID 720681); further: on the % scale 0 is the no-effect control and ±100 the full control effect
Outline: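 Blue fluorescence (Ex 405/Em 460 nm, triamterene-equivalent) was read immediately after pin transfer of compound or DMSO into medium (DMEM, 10% FBS) without cells.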

[9] = qHTS assay to test for compound auto fluorescence at 535 nm (green) in HEK293 cell free culture (AID 720682); further: on the % scale 0 is the no-effect control and ±100 the full control effect
Outline: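 No cells present: wells hold DMEM supplemented with 10% FBS, into which compound or vehicle is pinned. Green emission is then recorded (485 nm excitation, 535 nm emission) and scaled to fluorescein.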

[10] = qHTS assay to test for compound auto fluorescence at 590 nm (red) in HEK293 cell free culture (AID 720683); further: on the % scale 0 is the no-effect control and ±100 the full control effect
Outline: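 Red-channel autofluorescence of compounds in culture medium (DMEM, 10% FBS), no cells, measured at 540/590 nm. Rose Bengal sodium is the reference fluorophore for equivalence.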

[11] = qHTS assay to test for compound auto fluorescence at 590 nm (red) in HepG2 cell free culture (AID 720684); further: on the % scale 0 is the no-effect control and ±100 the full control effect
Outline: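 Cell-free; medium MEM + 10% FBS; compound or DMSO added by pintool; read Ex 540/Em 590 nm; Rose Bengal sodium as red reference fluorophore.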

[12] = qHTS assay to test for compound auto fluorescence at 460 nm (blue) in HepG2 cell free culture (AID 720685); further: on the % scale 0 is the no-effect control and ±100 the full control effect
Outline: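 Cell-free plates of MEM plus 10% FBS received 23 nL compound or DMSO vehicle; blue-channel (405/460 nm) intensity scored against triamterene as reference fluorophore.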

[13] = qHTS assay to test for compound auto fluorescence at 535 nm (green) in HepG2 cell free culture (AID 720686); further: on the % scale 0 is the no-effect control and ±100 the full control effect
[14] = qHTS assay to test for compound auto fluorescence at 460 nm (blue) in HepG2 cells (AID 720687); further: on the % scale 0 is the no-effect control and ±100 the full control effect
Outline: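 Blue-channel autofluorescence (Ex/Em 405/460 nm, triamterene-equivalent) was measured after 1 hr compound exposure at 37 C, 5% CO2. Cells were HepG2, plated overnight at 37 C in MEM plus 10% FBS.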

[15] = biological target: Glucocorticoid receptor (Homo sapiens) (UniProt P04150); test: qHTS assay to identify small molecule agonists of the glucocorticoid receptor (GR) signaling pathway (AID 720691; active means well fitted activation curve with a large enough effect in the signal ratio in the repeat runs, not every such curve was filed as active; the % refers to the signal ratio; further: on the % scale 0 is the no-effect control and ±100 the full control effect); conditions: GR-bla HeLa, beta-lactamase reporter ratio, 18 h; activation: at 62.4 µM (top of the series) unless noted
Sequence of Glucocorticoid receptor (Homo sapiens) (P04150 whole entry, looked up): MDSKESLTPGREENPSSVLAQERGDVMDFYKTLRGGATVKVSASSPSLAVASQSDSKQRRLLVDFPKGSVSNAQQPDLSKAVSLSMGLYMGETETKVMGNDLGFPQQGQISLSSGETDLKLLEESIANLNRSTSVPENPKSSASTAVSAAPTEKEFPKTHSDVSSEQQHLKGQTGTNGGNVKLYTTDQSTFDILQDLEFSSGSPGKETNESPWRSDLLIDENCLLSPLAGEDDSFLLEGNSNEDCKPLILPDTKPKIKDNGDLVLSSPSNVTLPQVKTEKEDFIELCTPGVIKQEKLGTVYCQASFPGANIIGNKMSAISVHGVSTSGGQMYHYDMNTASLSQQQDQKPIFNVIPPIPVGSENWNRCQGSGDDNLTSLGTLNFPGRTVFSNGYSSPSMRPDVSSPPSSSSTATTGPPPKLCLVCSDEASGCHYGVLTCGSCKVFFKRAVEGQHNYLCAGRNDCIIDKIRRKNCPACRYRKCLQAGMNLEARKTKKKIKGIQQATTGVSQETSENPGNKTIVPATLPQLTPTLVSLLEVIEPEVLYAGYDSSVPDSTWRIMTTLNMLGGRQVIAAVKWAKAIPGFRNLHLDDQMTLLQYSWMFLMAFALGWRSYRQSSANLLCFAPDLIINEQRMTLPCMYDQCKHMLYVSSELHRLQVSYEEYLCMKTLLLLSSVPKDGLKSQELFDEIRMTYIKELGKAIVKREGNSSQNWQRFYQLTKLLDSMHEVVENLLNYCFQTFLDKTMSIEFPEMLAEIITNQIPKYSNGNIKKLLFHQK
Outline: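 A HeLa cervical cancer line expressing GR and a glucocorticoid response element-driven beta-lactamase gene is treated with compounds for 18 h; LiveBLAzer B/G FRET substrate is then applied and fluorescence read.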

[16] = qHTS assay to test for compound auto fluorescence at 460 nm (blue) in HEK293 cells (AID 720678); further: on the % scale 0 is the no-effect control and ±100 the full control effect
Outline: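 HEK293, 2,000 cells/well, 10% dialyzed FBS; attach 4-5 hr 37C; pin compound or DMSO; o/n 37C/5% CO2; fluorescence 405/460 nm; triamterene-equivalent units.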

[17] = qHTS assay to test for compound auto fluorescence at 535 nm (green) in HEK293 cells (AID 720680); further: on the % scale 0 is the no-effect control and ±100 the full control effect
[18] = qHTS assay for small molecule disruptors of the mitochondrial membrane potential (AID 720635); further: potency means the concentration at half of the fitted maximal effect
Outline: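 Mitochondrial membrane potential tracked with Mito-MPS dye, red aggregates (ex 540/em 590 nm) against green monomers (ex 490/em 535 nm). Compound treatment 1 hr at 37C, dye 30 min in HepG2.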

[19] = biological target: Glucocorticoid receptor (Homo sapiens) (UniProt P04150); test: qHTS assay to identify small molecule antagonists of the glucocorticoid receptor (GR) signaling pathway (AID 720692; active means well fitted inhibition curve with a large enough effect in the signal ratio in the repeat runs, not every such curve was filed as active; the % refers to the signal ratio; further: on the % scale 0 is the no-effect control and ±100 the full control effect)
Outline: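 GRE-bla HeLa line, dex-stimulated (5 nM final). Compound exposure 18 h, 37 C. Beta-lactamase FRET read after 2 h RT substrate.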

COc1ccnc(CS(=O)c2nc3ccc(OC(F)F)cc3[nH]2)c1OC (centres undefined)
inactive: Potency [1] | Potency [2] | Potency [3] | Potency [4] | Potency [5] | Potency [6] | Potency [7] | outcome [8] | outcome [9] | Potency [10] | Potency [11] | outcome [12] | Potency [13] | outcome [14] | Potency [15]

CN1CCC(=C2c3ccccc3Sc3ccccc32)CC1
active: Potency [2] 29.8 µM
inactive: Potency [1] | Potency [4] | Potency [5] | Potency [6] | outcome [16] | Potency [7] | outcome [17] | outcome [8] | outcome [9] | Potency [11] | outcome [12] | Potency [13] | outcome [14] | Potency [15]

CN(C)CCCN1c2ccccc2Sc2ccccc21
inactive: Potency [1] | Potency [2] | Potency [3] | Potency [4] | fluorescence, relative to Rose Bengal [5] 0.23% [at 18.6 µM] | fluorescence, % of fluorescein control [6] -0.18% [at 18.6 µM] | fluorescence, % of triamterene [16] 0.0346% [at 18.6 µM] | fluorescence, % of fluorescent control [7] -0.0069% [at 18.6 µM] | fluorescence, % of fluorescent control [8] -0.0313% [at 18.6 µM] | activity change [9] -0.0157% [at 18.6 µM] | fluorescence, % of fluorescent control [10] 0.0444% [at 18.6 µM] | fluorescence, % of Rose Bengal [11] -0.194% [at 18.6 µM] | fluorescence, % of fluorescent control [12] 0.0019% [at 18.6 µM] | fluorescence, % of fluorescein control [13] 0.134% [at 18.6 µM] | fluorescence, % of fluorescent control [14] -0.0716% [at 18.6 µM]

CCCCNc1ccc(C(=O)OCCOCCOCCOCCOCCOCCOCCOCCOCCOC)cc1
active: Potency [18] 3.2 µM
inactive: Potency [1] | Potency [3] | Potency [4] | fluorescence, relative to Rose Bengal [5] -0.666% [at 18.6 µM] | fluorescence, % of fluorescein control [6] -0.0335% [at 18.6 µM] | fluorescence, % of triamterene [16] -0.29% [at 18.6 µM] | fluorescence, % of fluorescent control [7] 0.183% [at 18.6 µM] | fluorescence, % of fluorescent control [8] -0.35% [at 18.6 µM] | activity change [9] -0.0595% [at 18.6 µM] | fluorescence, % of fluorescent control [10] -0.482% [at 18.6 µM] | fluorescence, % of Rose Bengal [11] -0.448% [at 18.6 µM] | fluorescence, % of fluorescent control [12] -0.106% [at 18.6 µM] | fluorescence, % of fluorescein control [13] -0.018% [at 18.6 µM] | fluorescence, % of fluorescent control [14] -0.0219% [at 18.6 µM] | Potency [15] | Potency [19]

Nc1ccc(N)c2c1C(=O)c1ccccc1C2=O
inactive: Potency [1] | Potency [2] | Potency [5] | Potency [6] | outcome [16] | Potency [7] | outcome [17] | outcome [8] | outcome [9] | Potency [10] | Potency [11] | outcome [12] | Potency [13] | outcome [14] | Potency [15]
active: Potency [3] 27.3 µM

CCCCCCCCCCCCCCCCCCOS(=O)(=O)O
active: Potency [2] 61.1 µM
inactive: Potency [1] | Potency [3] | Potency [4] | Potency [5] | Potency [6] | outcome [16] | Potency [7] | outcome [17] | outcome [8] | Potency [10] | Potency [11] | outcome [12] | Potency [13] | outcome [14] | Potency [15]

CN(C)CCN(Cc1ccccc1)c1ccccn1
inactive: Potency [1] | Potency [2] | Potency [3] | Potency [4] | Potency [5] | Potency [6] | outcome [16] | Potency [7] | outcome [17] | outcome [8] | Potency [10] | Potency [11] | outcome [12] | Potency [15] | Potency [19]

Cc1oc(-c2ccccc2)nc1CCOc1cccc2c1ccn2CCC(=O)O
inactive: Potency [1] | Potency [2] | Potency [4] | Potency [6] | outcome [16] | Potency [7] | outcome [17] | outcome [8] | outcome [9] | Potency [10] | Potency [11] | outcome [12] | Potency [13] | Potency [15] | Potency [19]

Source: PubChem BioAssay (Tox21)
